Assay results from PubChem BioAssay AID602428 (Sanford-Burnham Center for Chemical Genomics, 2012).
The whole screen tested about 2,500 compounds, of which about 980 (39%) were called active.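 How the source made its calls: active means mean inhibition at 5 µM reaching about 45% (limit read from the data); inactive means the rest.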 These entries were drawn from the full list.

experiment: Gli-SUFU pathway antagonists, confirmation, single concentration, luciferase luminescence, Sufu-KO-LIGHT cells (AID 602428); conditions: Gli luciferase reporter, at 5 µM, hits give high values;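 further: plate controls were DMSO-treated cells for no effect and wells lacking cells for full effect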

SMILES	inhibition
COc1ccc(OC)c(/C=N/NC(=O)c2ccc[n+](CC(=O)c3ccccc3)c2)c1	13.3% (inactive)
CCCc1nc(N)nc2c1C(=O)CC(C)(C)C2	16.9% (inactive)
O=C(O)c1ccc(N/N=C/c2ccc3ncccc3c2)cc1	61.1% (active)
CC(=O)Nc1ccc(NC(=O)c2ccc3c(c2)C(=O)N(c2ccccc2C)C3=O)cc1	28.9% (inactive)
Brc1c(CSc2nncc3ccccc23)nc2ccccn12	12.7% (inactive)
COc1ccccc1CNC(=O)C1CCN(c2nc3ccccc3o2)CC1	25.9% (inactive)
CCNC(=S)N(CCN(CC)CC)Cc1cc2cc3c(cc2[nH]c1=O)OCO3	20.6% (inactive)
CCc1c(C)nc2cc(C)[nH]n2c1=O	29.9% (inactive)
O=C1C=C(c2ccnc3cc(Cl)ccc23)C[C@@H](c2ccc3c(c2)OCO3)C1	61% (active)
CCN(CC)S(=O)(=O)c1ccc(Cl)c(C(=O)NC(C)C(c2cccs2)N2CCCC2)c1 (centres undefined)	15.2% (inactive)
Cc1ccc(Nc2nc(N3CCOCC3)nc(N3CCOCC3)n2)cc1Cl	33.3% (inactive)
c1c2c(cc3sc(N4CCCCC4)nc13)OCCO2	34.5% (inactive)
O=C(CN1CCN(S(=O)(=O)c2cc(Cl)ccc2Cl)CC1)c1ccc(O)c(O)c1	22.3% (inactive)
CCCCNc1nc2c(c(=O)n(C)c(=O)n2C)n1Cc1cccc(OC)c1	72.5% (active)
COc1cccc(-n2cc(C(=O)O)c3ccccc3c2=O)c1	22.9% (inactive)
CNc1nnc(-c2ccco2)s1	23.3% (inactive)
CC(C)Oc1ccc(/C=N/NC(=O)c2nnn(-c3nonc3N)c2CN(C)C2CCCCC2)cc1	24.6% (inactive)
COc1ccccc1N1CCN(Cc2cc(OC)c3c(c2)OCO3)CC1	14.2% (inactive)
C=CCn1c(SCC(=O)CC(=O)OCC)nc2cc(C(=O)N3CCC(C(N)=O)CC3)ccc2c1=O	20.4% (inactive)
O=c1c2ccccc2nc2n1C(CSCc1cccc(C(F)(F)F)c1)CS2 (centres undefined)	67.6% (active)
COc1ccc2nc(SCC(=O)Nc3c(C)cc(C)cc3C)[nH]c2c1	23.1% (inactive)
CCCCC(=O)NC(c1ccc(OC)c(OC)c1)c1ccc2cccnc2c1O (centres undefined)	55% (active)
Cc1ccc(S(=O)(=O)NC(C)C(=O)Nc2ccccc2C(=O)N2CCCC2)cc1 (centres undefined)	14.3% (inactive)
COC(=O)Cc1[nH]n(-c2nc3ccccc3s2)c(=O)c1C(C)=Nc1ccc(OC)cc1	91.5% (active)
O=C(NC1CCN(C(=S)Nc2ccc(Cl)cc2)CC1)C1CCCCC1	10.8% (inactive)

SMILES	inhibition
Cc1ccc(-c2nc3c(cnn3-c3ccccc3)c(=O)o2)cc1	38.2% (inactive)
COCCn1c(CN2CCC(Cc3ccccc3)CC2)nc2c1c(=O)n(C)c(=O)n2C	58.7% (active)
CCCOc1ccccc1C1CC(=O)Nc2cc3c(cc21)OCO3 (centres undefined)	52.9% (active)
COc1ccccc1CCNC(=O)C(=O)NCCC1CCCCN1S(=O)(=O)c1cccs1 (centres undefined)	48.8% (active)
COC(=O)c1ccccc1NC(=O)C1(S(=O)(=O)c2ccc(Cl)cc2)CC1	15.8% (inactive)
COc1ccc(NC(=O)[C@H](NC(=O)[C@@H]2Cc3ccccc3CN2)c2ccccc2)cc1	17.9% (inactive)
CC(=O)c1c(C)[nH]c(C(=O)OCC(=O)Nc2sc3c(c2C#N)CCCC3)c1C	59% (active)
COc1ccc(C(=O)NC2CCCc3c2cnn3-c2cccc(C)c2C)c(OC)n1 (centres undefined)	51.3% (active)
Cc1ccc(S(=O)(=O)N(Cc2cc3ccccc3[nH]c2=O)CC2CCCO2)cc1 (centres undefined)	21.7% (inactive)
CN(C)CCSc1nc(N)c2c3c(sc2n1)COC(C)(C)C3	16.1% (inactive)
C=CCC1(CC=C)CCCN1C(=O)c1cc(COc2ccc(-n3cncn3)cc2)on1	78.5% (active)
Cc1cccc(NS(=O)(=O)c2ccc(-c3cnc(C4CC4)o3)cc2)c1	36.7% (inactive)
Cc1cc([N+](=O)[O-])c(-c2ccc(/C=N/n3cnnc3)o2)cc1Cl	15.1% (inactive)
CCN(CC)CCNC(=O)c1ccc(NC(=O)c2cc(-c3ccncc3)nc3ccccc23)cc1	23% (inactive)
COc1cc(C(=O)OC(C)C(=O)NCC2CCCCC2)cc(NC(=O)c2ccco2)c1OC (centres undefined)	13.1% (inactive)
COC(=O)c1ccc(CSc2nnc(N)s2)o1	37.1% (inactive)
Cc1cc(C)c(SCCc2ccncc2)c(C)c1	27% (inactive)
CN(C)c1cc[n+](Cc2ccccc2)cc1	53% (active)
CCOC(=O)c1cnc(-n2nc(C)cc2C)nc1NNc1cc(C)nc(-c2ccccc2)n1	53.6% (active)
COc1ccc(NS(=O)(=O)c2ccc(NC(C)=O)cc2)cc1OC	51.5% (active)
c1ccc(-n2nnnc2N2CCOCC2)cc1	6.89% (inactive)
O=C1/C(=C/c2ccc(F)cc2)SC(=S)N1NS(=O)(=O)c1ccccc1	15.2% (inactive)
CC(C)(C)c1ccc(Oc2ccc(N)cc2)cc1	80.1% (active)
CCC(Cc1ccccc1)NC(=O)C1CCCCC1 (centres undefined)	6.07% (inactive)
